According to ChEMBL document CHEMBL2218924, “A broad activity screen in support of a chemogenomic map for kinase signalling research and drug discovery” (Biochem J, 2013):

Tests used:
[1] = molecular target: Death-associated protein kinase 1 (Homo sapiens) (UniProt P53355); settings: at 10 µM
[2] = molecular target: Death-associated protein kinase 2 (Homo sapiens) (UniProt Q9UIK4); settings: at 1 µM
[3] = molecular target: Death-associated protein kinase 2 (Homo sapiens) (UniProt Q9UIK4); settings: at 10 µM
[4] = molecular target: T1, Serine/threonine-protein kinase DCLK2 (Homo sapiens) (UniProt Q8N568); settings: at 1 µM
T1 sequence (whole entry): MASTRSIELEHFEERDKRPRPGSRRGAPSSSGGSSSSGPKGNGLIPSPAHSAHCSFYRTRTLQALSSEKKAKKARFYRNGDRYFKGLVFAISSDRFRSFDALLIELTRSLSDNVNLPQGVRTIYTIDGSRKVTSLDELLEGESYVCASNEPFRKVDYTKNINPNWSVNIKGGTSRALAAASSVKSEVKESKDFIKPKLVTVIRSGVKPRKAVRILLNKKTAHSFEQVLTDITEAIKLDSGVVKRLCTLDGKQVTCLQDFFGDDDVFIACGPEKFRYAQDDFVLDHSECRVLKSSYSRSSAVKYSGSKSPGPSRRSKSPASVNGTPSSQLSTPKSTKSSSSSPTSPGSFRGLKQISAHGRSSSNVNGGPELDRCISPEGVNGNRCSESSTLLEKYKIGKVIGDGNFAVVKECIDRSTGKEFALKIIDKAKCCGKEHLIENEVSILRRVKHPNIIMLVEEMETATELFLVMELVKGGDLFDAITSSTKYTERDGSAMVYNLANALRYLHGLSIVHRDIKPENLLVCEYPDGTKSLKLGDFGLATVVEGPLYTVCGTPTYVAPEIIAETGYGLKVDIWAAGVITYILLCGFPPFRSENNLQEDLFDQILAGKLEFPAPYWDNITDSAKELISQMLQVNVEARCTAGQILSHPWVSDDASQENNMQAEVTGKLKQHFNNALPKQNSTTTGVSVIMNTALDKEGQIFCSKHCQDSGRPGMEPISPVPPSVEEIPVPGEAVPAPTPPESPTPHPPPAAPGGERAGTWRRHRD

[5] = molecular target: T1, Serine/threonine-protein kinase DCLK2 (Homo sapiens); settings: at 10 µM
[6] = molecular target: T2, Discoidin domain-containing receptor 2 (Homo sapiens) (UniProt Q16832); settings: at 1 µM
T2 sequence (whole entry): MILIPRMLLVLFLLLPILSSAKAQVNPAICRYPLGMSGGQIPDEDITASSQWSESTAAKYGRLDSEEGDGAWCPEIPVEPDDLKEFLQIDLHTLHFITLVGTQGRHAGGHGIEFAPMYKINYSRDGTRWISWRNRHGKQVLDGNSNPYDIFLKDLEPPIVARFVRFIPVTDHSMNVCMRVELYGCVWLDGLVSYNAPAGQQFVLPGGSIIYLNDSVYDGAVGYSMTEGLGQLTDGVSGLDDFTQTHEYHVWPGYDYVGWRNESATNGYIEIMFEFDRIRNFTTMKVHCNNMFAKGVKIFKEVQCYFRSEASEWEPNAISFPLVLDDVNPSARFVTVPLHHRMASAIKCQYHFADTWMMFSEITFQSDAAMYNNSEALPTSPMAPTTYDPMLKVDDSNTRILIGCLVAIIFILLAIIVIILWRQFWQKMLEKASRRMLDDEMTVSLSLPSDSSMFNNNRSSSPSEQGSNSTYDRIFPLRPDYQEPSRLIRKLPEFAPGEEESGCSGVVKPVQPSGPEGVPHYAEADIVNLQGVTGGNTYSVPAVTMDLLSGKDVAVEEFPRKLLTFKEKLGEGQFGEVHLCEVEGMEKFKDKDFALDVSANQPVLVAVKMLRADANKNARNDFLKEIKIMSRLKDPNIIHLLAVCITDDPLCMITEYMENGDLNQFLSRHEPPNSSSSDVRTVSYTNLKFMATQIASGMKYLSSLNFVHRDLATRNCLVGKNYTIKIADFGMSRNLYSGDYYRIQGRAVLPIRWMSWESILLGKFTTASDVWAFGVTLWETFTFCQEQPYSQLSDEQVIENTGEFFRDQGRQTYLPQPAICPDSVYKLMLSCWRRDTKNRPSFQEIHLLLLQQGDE

[7] = molecular target: T2, Discoidin domain-containing receptor 2 (Homo sapiens); settings: at 10 µM
[8] = molecular target: T3, Myotonin-protein kinase (Homo sapiens) (UniProt Q09013); settings: at 1 µM
T3 sequence (whole entry): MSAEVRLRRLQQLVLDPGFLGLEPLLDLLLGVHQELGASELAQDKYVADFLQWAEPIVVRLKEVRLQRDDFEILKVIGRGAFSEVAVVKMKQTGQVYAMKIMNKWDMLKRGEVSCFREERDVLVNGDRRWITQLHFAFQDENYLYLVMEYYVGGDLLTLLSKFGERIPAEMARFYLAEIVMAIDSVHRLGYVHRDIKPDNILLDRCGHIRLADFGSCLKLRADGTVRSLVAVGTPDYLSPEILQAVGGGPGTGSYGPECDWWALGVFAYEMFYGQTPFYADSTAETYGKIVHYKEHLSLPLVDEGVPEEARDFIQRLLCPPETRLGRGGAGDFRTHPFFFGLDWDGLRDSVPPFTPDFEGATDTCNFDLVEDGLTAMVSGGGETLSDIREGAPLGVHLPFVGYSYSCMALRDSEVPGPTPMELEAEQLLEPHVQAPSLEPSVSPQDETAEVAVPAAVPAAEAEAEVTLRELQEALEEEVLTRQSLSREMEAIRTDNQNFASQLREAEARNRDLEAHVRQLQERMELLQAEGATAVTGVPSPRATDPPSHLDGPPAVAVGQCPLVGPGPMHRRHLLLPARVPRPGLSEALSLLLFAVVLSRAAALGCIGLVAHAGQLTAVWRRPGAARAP

[9] = molecular target: T3, Myotonin-protein kinase (Homo sapiens); settings: at 10 µM
[10] = molecular target: T4, Dual specificity tyrosine-phosphorylation-regulated kinase 2 (Homo sapiens) (UniProt Q92630); settings: at 1 µM
T4 sequence (whole entry): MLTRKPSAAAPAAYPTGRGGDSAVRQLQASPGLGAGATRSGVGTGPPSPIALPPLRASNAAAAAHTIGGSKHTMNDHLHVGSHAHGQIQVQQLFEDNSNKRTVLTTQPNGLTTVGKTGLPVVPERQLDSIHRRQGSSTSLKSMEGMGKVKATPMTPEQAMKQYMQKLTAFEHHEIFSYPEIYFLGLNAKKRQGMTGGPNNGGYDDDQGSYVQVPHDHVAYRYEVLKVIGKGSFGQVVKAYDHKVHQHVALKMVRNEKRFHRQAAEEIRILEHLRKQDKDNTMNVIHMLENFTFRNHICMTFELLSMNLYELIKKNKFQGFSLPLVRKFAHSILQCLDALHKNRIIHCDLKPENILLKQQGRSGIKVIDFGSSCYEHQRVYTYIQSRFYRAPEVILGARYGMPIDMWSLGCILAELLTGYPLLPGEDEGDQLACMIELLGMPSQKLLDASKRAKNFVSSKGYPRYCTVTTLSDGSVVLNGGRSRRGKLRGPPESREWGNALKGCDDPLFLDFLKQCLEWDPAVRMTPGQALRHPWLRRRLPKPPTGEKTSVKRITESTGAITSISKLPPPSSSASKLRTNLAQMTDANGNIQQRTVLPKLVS

[11] = molecular target: T4, Dual specificity tyrosine-phosphorylation-regulated kinase 2 (Homo sapiens); settings: at 10 µM
[12] = molecular target: T5, Ephrin type-A receptor 1 (Homo sapiens) (UniProt P21709); settings: at 1 µM
T5 sequence (whole entry): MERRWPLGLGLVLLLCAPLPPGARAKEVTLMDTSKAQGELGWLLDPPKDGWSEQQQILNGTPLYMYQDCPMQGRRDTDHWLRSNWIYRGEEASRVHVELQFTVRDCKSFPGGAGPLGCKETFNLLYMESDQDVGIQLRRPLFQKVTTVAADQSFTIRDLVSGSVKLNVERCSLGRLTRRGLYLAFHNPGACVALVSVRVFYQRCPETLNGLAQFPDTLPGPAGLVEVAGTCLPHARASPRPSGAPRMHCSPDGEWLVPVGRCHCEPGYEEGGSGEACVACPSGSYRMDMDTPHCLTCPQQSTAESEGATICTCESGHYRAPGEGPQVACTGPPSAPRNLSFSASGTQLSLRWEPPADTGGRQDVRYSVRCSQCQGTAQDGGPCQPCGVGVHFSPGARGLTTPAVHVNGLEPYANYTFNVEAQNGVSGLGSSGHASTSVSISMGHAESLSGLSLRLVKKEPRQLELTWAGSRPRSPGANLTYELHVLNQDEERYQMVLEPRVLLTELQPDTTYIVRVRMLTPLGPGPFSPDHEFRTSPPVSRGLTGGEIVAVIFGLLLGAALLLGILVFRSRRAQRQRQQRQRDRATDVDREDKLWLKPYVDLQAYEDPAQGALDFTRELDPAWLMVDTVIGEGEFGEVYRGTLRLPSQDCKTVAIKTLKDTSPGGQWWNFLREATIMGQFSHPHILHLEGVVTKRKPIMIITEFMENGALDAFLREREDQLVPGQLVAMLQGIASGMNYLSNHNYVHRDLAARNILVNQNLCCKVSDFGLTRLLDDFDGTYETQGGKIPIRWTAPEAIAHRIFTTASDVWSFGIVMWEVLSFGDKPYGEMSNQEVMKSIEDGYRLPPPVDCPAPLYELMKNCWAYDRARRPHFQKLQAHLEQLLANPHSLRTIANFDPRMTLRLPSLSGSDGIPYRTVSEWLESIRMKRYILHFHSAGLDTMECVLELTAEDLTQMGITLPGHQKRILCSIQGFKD

[13] = molecular target: T5, Ephrin type-A receptor 1 (Homo sapiens); settings: at 10 µM
[14] = molecular target: Ephrin type-A receptor 2 (Homo sapiens) (UniProt P29317); settings: at 1 µM
[15] = molecular target: T6, Ephrin type-A receptor 3 (Homo sapiens) (UniProt P29320); settings: at 1 µM
T6 sequence (whole entry): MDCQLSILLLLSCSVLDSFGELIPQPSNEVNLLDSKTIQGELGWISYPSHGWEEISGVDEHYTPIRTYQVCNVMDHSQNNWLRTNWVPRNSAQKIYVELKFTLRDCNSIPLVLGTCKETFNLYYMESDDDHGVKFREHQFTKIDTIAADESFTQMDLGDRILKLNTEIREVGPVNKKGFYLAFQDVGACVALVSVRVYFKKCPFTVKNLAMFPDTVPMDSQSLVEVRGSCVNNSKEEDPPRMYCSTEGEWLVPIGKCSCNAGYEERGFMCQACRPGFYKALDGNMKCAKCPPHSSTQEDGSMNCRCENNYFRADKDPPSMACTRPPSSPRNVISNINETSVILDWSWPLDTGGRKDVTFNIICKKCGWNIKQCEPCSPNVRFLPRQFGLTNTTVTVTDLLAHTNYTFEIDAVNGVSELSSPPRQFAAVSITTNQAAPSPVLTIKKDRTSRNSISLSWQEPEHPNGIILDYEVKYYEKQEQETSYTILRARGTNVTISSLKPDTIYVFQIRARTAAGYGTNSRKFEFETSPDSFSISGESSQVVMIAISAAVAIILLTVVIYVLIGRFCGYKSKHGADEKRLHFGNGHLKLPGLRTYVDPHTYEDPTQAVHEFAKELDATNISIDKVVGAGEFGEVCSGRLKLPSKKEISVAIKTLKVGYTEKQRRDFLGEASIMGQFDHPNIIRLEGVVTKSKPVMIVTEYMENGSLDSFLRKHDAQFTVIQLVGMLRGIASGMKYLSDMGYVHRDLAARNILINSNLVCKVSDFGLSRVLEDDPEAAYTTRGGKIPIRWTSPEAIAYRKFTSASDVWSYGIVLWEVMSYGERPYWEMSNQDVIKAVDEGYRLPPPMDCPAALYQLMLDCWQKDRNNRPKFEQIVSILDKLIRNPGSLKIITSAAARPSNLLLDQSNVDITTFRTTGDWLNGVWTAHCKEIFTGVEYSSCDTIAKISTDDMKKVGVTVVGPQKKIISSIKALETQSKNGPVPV

[16] = molecular target: T7, Serine/threonine-protein kinase 17A (Homo sapiens) (UniProt Q9UEE5); settings: at 10 µM
T7 sequence (whole entry): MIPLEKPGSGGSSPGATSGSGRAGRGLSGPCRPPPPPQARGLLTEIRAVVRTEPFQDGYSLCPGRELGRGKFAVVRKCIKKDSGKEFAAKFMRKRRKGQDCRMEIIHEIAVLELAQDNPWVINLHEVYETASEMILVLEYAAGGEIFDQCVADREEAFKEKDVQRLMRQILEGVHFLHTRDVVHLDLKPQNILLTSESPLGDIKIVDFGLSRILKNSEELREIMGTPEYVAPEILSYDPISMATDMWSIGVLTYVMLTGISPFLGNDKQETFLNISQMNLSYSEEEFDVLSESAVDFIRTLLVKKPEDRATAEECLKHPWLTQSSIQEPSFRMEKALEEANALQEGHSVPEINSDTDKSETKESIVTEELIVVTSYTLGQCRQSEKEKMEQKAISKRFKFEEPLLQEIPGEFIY

[17] = molecular target: Ephrin type-A receptor 2 (Homo sapiens) (UniProt P29317); settings: at 10 µM

Ephrin type-A receptor 2 (Homo sapiens), sequence (P29317 whole entry): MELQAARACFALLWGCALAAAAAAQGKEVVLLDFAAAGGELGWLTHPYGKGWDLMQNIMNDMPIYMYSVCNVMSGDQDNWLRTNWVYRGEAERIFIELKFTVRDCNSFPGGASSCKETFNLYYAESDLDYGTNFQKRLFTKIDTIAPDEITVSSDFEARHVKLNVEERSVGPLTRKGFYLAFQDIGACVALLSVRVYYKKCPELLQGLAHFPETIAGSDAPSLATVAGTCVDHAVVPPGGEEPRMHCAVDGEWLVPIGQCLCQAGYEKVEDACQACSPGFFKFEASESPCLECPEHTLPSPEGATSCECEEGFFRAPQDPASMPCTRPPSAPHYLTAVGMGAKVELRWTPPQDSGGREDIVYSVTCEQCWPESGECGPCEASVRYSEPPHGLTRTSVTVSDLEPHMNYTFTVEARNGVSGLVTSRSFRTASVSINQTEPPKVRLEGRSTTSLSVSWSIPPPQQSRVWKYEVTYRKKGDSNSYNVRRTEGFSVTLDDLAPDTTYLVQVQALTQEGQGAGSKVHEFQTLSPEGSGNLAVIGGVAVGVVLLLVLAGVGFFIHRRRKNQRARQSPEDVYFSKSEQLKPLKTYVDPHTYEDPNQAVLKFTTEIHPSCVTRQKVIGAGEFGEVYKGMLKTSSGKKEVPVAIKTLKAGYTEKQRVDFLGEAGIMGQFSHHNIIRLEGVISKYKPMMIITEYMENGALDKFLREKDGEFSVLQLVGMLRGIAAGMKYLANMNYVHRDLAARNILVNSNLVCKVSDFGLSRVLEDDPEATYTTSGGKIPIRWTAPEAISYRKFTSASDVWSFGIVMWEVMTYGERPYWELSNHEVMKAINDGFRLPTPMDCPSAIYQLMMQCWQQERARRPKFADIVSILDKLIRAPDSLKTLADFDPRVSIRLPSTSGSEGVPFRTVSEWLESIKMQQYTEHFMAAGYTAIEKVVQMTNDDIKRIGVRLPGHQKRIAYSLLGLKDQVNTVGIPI
Death-associated protein kinase 2 (Homo sapiens), sequence (Q9UIK4 whole entry, looked up): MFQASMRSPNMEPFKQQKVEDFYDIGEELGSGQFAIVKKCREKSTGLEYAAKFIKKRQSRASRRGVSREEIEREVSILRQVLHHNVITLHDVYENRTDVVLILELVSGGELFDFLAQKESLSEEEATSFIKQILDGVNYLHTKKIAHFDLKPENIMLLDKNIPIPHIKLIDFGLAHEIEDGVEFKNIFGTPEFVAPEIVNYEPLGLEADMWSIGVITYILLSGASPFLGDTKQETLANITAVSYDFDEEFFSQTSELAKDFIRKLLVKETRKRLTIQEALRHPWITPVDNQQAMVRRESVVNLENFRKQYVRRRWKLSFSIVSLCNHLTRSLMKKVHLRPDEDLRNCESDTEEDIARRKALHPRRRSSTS
Death-associated protein kinase 1 (Homo sapiens), sequence (P53355 whole entry, looked up): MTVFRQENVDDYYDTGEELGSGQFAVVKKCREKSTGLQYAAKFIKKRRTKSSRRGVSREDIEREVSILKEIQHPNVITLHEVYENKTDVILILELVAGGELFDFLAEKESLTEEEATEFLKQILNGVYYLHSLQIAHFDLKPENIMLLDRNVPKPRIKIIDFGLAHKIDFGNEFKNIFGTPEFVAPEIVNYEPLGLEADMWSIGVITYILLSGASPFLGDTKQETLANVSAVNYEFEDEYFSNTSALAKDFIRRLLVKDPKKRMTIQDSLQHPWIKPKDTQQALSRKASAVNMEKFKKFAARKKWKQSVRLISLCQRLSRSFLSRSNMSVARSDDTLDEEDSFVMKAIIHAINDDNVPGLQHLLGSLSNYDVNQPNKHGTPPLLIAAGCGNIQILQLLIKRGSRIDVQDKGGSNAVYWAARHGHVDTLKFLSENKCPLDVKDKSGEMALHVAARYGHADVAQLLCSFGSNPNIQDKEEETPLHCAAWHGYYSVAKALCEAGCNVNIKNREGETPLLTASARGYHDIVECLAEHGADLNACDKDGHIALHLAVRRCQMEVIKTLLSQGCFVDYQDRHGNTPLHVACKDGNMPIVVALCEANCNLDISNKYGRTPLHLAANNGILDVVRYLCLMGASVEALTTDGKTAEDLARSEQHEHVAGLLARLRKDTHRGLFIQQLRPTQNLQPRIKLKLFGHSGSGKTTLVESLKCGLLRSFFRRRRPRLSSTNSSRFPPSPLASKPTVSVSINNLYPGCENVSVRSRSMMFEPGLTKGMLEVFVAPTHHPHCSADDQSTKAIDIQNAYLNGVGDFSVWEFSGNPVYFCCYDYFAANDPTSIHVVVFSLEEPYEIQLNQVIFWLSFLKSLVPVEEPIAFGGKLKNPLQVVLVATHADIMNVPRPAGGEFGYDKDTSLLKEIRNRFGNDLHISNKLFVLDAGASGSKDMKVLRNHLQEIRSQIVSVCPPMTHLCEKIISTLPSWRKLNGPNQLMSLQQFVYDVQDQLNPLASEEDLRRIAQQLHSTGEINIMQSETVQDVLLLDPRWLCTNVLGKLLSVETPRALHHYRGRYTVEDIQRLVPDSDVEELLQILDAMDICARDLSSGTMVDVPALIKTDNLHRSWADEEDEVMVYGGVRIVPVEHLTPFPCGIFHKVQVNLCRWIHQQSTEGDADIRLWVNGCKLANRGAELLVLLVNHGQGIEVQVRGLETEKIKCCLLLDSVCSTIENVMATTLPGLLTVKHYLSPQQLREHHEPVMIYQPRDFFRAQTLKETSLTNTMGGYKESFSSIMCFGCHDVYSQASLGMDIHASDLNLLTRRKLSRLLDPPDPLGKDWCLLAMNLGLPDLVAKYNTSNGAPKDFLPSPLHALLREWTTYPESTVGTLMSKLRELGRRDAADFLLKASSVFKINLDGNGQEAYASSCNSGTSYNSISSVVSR

Row | Structure (SMILES) | residual activity [1] | residual activity [2] | residual activity [3] | residual activity [4] | residual activity [5] | residual activity [6] | residual activity [7] | residual activity [8] | residual activity [9] | residual activity [10] | residual activity [11] | residual activity [12] | residual activity [13] | residual activity [14] | residual activity [15] | residual activity [16] | residual activity [17]
1 | O=C(CCCc1ccc(-c2ccccc2F)cc1)Nc1ccc(O)cc1 | 105% | 102% | 99% | 133% | 192% | 99% | 111% | 108% | 97% | 105% | 91% | 93% | 86% | 97% | 99% | – | –
2 | COc1ccc2c(c1)c(C1=C(c3c[nH]c4ccccc34)C(=O)NC1=O)cn2CCCN(C)C | 76% | 71% | 32% | 54% | 55% | 111% | – | 103% | 104% | – | – | 71% | 42% | 104% | 106% | 27% | 33%
